Inconclusive results are not listed. Calls of active or inactive are those of the source.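 The calls were made as follows, unless noted: active = normalized viability below 100% at a tested concentration; inactive = the rest.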
How the values were obtained:
[1] = growth inhibition of DIPG glioma cells, dose response, cell-based, JHH-DIPG-1, MIPE4.0, CellTiter-Glo, qHTS (AID 1347062; cut-off not given, nearly all actives have AC50 up to about 27 µM;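 as to AC50: cells exposed to compound for two days before readout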); conditions: JHH-DIPG-1 viability, CellTiter-Glo ATP luminescence
[2] = growth inhibition of DIPG glioma cells, dose response, cell-based, SU-DIPG-IV, MIPE4.0, CellTiter-Glo, qHTS (AID 1347063; cut-off not given, nearly all actives have AC50 up to about 30 µM;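 also: compound exposure lasted 48 hours before the viability readout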); conditions: SU-DIPG-IV viability, CellTiter-Glo ATP luminescence
[3] = growth inhibition of DIPG glioma cells, dose response, cell-based, SU-DIPG-XIII, MIPE5.0, CellTiter-Glo, qHTS (AID 1347064; cut-off not given, nearly all actives have AC50 up to about 23 µM;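 as to AC50: cells exposed to compound for 48 hours before the viability read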); conditions: SU-DIPG-XIII viability, CellTiter-Glo ATP luminescence
[4] = SU-DIPG-VI glioma cell viability, MIPE4.0 library, CellTiter-Glo luminescence, qHTS (AID 1347066; cut-off not given, nearly all actives have AC50 up to about 30 µM;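 also: cells exposed to compound for 48 hours before readout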); conditions: CellTiter-Glo ATP luminescence
[5] = SU-DIPG-XXV glioma cell viability, MIPE5.0 library, qHTS (AID 1347068; cut-off not given, nearly all actives have IC50 up to about 30 µM)
[6] = sensitizers of A549 cells to miR-34 induction, primary screen, imaging, A549 dox-inducible miR-34, nuclei and caspase counts (AID 1347080;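 active = compounds whose cell count with miR-34 switched on is under 0.7 times the count with it off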); conditions: A549 miR-34 inducible, Hoechst nuclei count, 48 h
[7] = modifiers of HSF1 nuclear foci, imaging, Selleck Cancer Library (AID 1347162; in the data active = plate-normalised HSF1 focus index below about 0.46); conditions: human cells, at 10 µM; SSMD: measured here: HSF1 foci SSMD mean; cell count: measured here: cell number; plate-normalised HSF1 focus index: stronger effect = lower value
[8] = survival rescue of mitochondrial mutant cells in low glucose, primary screen, MELAS cybrids, Rieske KO mouse fibroblasts, CellTiter-Glo (AID 1508586;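 active = mean z-score across replicates of 1.96 or higher in either the MELAS or the Rieske mutant cell line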;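 also: z relative to plate mean and SD of compound and empty wells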)
[9] = ovarian cancer cell viability with rucaparib, profiling panel, oncology-focused library, rucaparib conditional (AID 1508598); conditions: patient-derived ovarian cancer cells, CellTiter-Glo viability, 144 h, stronger effect = lower value
[10] = viability loss in pontine glioma line – cell-based, SU-DIPG-XXV, MIPE5.0, CellTiter-Glo, qHTS, dose response (AID 1347065; cut-off not given, nearly all actives have AC50 up to about 26 µM;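 also: cells exposed to compound for 48 hours before ATP readout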); conditions: CellTiter-Glo ATP luminescence
[11] = growth inhibition of DIPG glioma cells, dose response, cell-based, SU-DIPG-XIII, MIPE4.0, CellTiter-Glo, qHTS (AID 1347061; cut-off not given, nearly all actives have AC50 up to about 37 µM;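 also: cells exposed to compound for 48 hours before readout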); conditions: SU-DIPG-XIII viability, CellTiter-Glo ATP luminescence
[12] = JHH-DIPG-1 glioma cell viability, MIPE5.0 library, CellTiter-Glo luminescence, qHTS (AID 1347067; cut-off not given, nearly all actives have AC50 up to about 26 µM;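 also: cells exposed to compound for 48 hours before readout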); conditions: JHH-DIPG-1 glioma viability, CellTiter-Glo ATP luminescence
[13] = stronger effect = lower value, cell number ratio, induced over uninduced
[14] = measured here: relative caspase fold change +Dox/-Dox
[15] = measured here: total cells with miR-34 induction, stronger effect = lower value
[16] = measured here: total cells without miR-34 induction
[17] = MELAS cybrid survival, CellTiter-Glo 48 h, stronger effect = higher value
[18] = Rieske KO mouse fibroblast survival, CellTiter-Glo 72 h

CCCS(=O)(=O)Nc1ccc(F)c(C(=O)c2c[nH]c3ncc(-c4ccc(Cl)cc4)cc23)c1F
outcome [1]: inactive
AC50 [2]: 14.8 µM (active)
outcome [3]: inactive
outcome [4]: inactive
outcome [5]: inactive
fold change [6, 13]: 0.763 (inactive)
fold change [6, 14]: 1
cell count [6, 15]: 5420
cell count [6, 16]: 7100
SSMD [7]: 2.8
cell count [7]: 6960
plate-normalised HSF1 focus index [7]: 1.15 (inactive)
z-score [8, 17]: -0.461 (inactive)
z-score [8, 18]: -0.424
viability ([9]; at 0.000305 µM, OCI-C5x cells, with rucaparib 10 µM, 100% = cells with rucaparib alone): 120% (inactive)
viability ([9]; at 0.000305 µM, OCI-C5x cells, without rucaparib): 96.8% (active)
viability ([9]; at 0.000305 µM, OCI-P5x cells, with rucaparib 20 µM, 100% = cells with rucaparib alone): 95.6% (active)
viability ([9]; at 0.000305 µM, OCI-P5x cells, without rucaparib): 93% (active)
viability ([9]; at 0.00122 µM, OCI-C5x cells, with rucaparib 10 µM, 100% = cells with rucaparib alone): 112% (inactive)
viability ([9]; at 0.00122 µM, OCI-C5x cells, without rucaparib): 111% (inactive)
viability ([9]; at 0.00122 µM, OCI-P5x cells, with rucaparib 20 µM, 100% = cells with rucaparib alone): 99.5% (active)
viability ([9]; at 0.00122 µM, OCI-P5x cells, without rucaparib): 96.2% (active)
viability ([9]; at 0.00488 µM, OCI-C5x cells, with rucaparib 10 µM, 100% = cells with rucaparib alone): 123% (inactive)
viability ([9]; at 0.00488 µM, OCI-C5x cells, without rucaparib): 106% (inactive)
viability ([9]; at 0.00488 µM, OCI-P5x cells, with rucaparib 20 µM, 100% = cells with rucaparib alone): 103% (inactive)
viability ([9]; at 0.00488 µM, OCI-P5x cells, without rucaparib): 99% (active)
viability ([9]; at 0.0195 µM, OCI-C5x cells, with rucaparib 10 µM, 100% = cells with rucaparib alone): 107% (inactive)
viability ([9]; at 0.0195 µM, OCI-C5x cells, without rucaparib): 107% (inactive)
viability ([9]; at 0.0195 µM, OCI-P5x cells, with rucaparib 20 µM, 100% = cells with rucaparib alone): 107% (inactive)
viability ([9]; at 0.0195 µM, OCI-P5x cells, without rucaparib): 102% (inactive)
viability ([9]; at 0.0781 µM, OCI-C5x cells, with rucaparib 10 µM, 100% = cells with rucaparib alone): 105% (inactive)
viability ([9]; at 0.0781 µM, OCI-C5x cells, without rucaparib): 107% (inactive)
viability ([9]; at 0.0781 µM, OCI-P5x cells, with rucaparib 20 µM, 100% = cells with rucaparib alone): 103% (inactive)
viability ([9]; at 0.0781 µM, OCI-P5x cells, without rucaparib): 104% (inactive)
viability ([9]; at 0.313 µM, OCI-C5x cells, with rucaparib 10 µM, 100% = cells with rucaparib alone): 106% (inactive)
viability ([9]; at 0.313 µM, OCI-C5x cells, without rucaparib): 107% (inactive)
viability ([9]; at 0.313 µM, OCI-P5x cells, with rucaparib 20 µM, 100% = cells with rucaparib alone): 93.7% (active)
viability ([9]; at 0.313 µM, OCI-P5x cells, without rucaparib): 105% (inactive)
viability ([9]; at 1.25 µM, OCI-C5x cells, with rucaparib 10 µM, 100% = cells with rucaparib alone): 49.6% (active)
viability ([9]; at 1.25 µM, OCI-C5x cells, without rucaparib): 35% (active)
viability ([9]; at 1.25 µM, OCI-P5x cells, with rucaparib 20 µM, 100% = cells with rucaparib alone): 45.5% (active)
viability ([9]; at 1.25 µM, OCI-P5x cells, without rucaparib): 10.7% (active)
viability ([9]; at 5 µM, OCI-C5x cells, with rucaparib 10 µM, 100% = cells with rucaparib alone): 97.9% (active)
viability ([9]; at 5 µM, OCI-C5x cells, without rucaparib): 105% (inactive)
viability ([9]; at 5 µM, OCI-P5x cells, with rucaparib 20 µM, 100% = cells with rucaparib alone): 49.3% (active)
viability ([9]; at 5 µM, OCI-P5x cells, without rucaparib): 16.3% (active)

NC1(Cc2ccc(Cl)cc2)CCN(c2ncnc3[nH]ccc23)CC1
AC50 [1]: 20.9 µM (active)
AC50 [2]: 11.8 µM (active)
AC50 [3]: 14.8 µM (active)
AC50 [10]: 14.8 µM (active)
fold change [6, 13]: 0.99 (inactive)
fold change [6, 14]: 0.525
cell count [6, 15]: 7470
cell count [6, 16]: 7540
z-score [8, 17]: -0.165 (inactive)
z-score [8, 18]: -1.1

CNC(=O)[C@H](Cc1ccccc1)NC(=O)[C@H](CC(C)C)[C@H](CSc1cccs1)C(=O)NO
outcome [11]: inactive
outcome [4]: inactive
outcome [12]: inactive
outcome [5]: inactive

CCOC(=O)N1CCN(/[N+]([O-])=N/Oc2cc(O/N=[N+](\[O-])N3CCN(C(=O)OCC)CC3)c([N+](=O)[O-])cc2[N+](=O)[O-])CC1
AC50 [1]: 9.35 µM (active)
AC50 [2]: 23.5 µM (active)

CO[C@H]1C[C@@H]2CC[C@@H](C)[C@@](O)(O2)C(=O)C(=O)N2CCCC[C@H]2C(=O)O[C@H]([C@@H](C)C[C@@H]2CC[C@@H](O)[C@H](OC)C2)CC(=O)[C@H](C)/C=C(\C)[C@@H](O)[C@@H](OC)C(=O)[C@H](C)C[C@H](C)/C=C/C=C/C=C/1C
AC50 [1]: 20.9 µM (active)
AC50 [2]: 20.9 µM (active)
AC50 [10]: 16.6 µM (active)
AC50 [12]: 23.5 µM (active)
fold change [6, 13]: 0.999 (inactive)
fold change [6, 14]: 1.23
cell count [6, 15]: 3690
cell count [6, 16]: 3700

CC(=O)C1=C(O)C=C2Oc3c(C(C)=O)c(O)c(C)c(O)c3C2(C)C1=O (stereo not given)
outcome [11]: inactive
outcome [4]: inactive

Oc1ccc(C2=Cc3ccc(O)cc3OC2)cc1
AC50 [1]: 8.33 µM (active)
AC50 [2]: 3.32 µM (active)
outcome [10]: inactive
